The panel holds about 83,000 compounds, 20% with a hit somewhere; the sample as a whole holds those more often.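 Assay: single dose, 48 h. Readout: percent growth (0 = no net growth; negative = cell death). Active: <10.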 Unmarked numbers belong to inactive results. Active and inactive are the calls of the source.

Data on eight compounds can be found in PubChem BioAssay (NCI).

Common to all, as to assay: NCI-60 one-dose screen, 48 h (100 = growth as untreated, 0 = no growth, -100 = all killed)
The test system of assay [1] is HT29 colon. As to conditions: 10 µM unless noted.
Assay [2] has as its system SNB-75 CNS. As to conditions: 10 µM unless noted.
In assay [3] the test system is SNB-19 CNS. The settings on record: 10 µM unless noted.
The test system of assay [4] is U251 CNS. As to conditions: 10 µM unless noted.
The test system of assay [5] is PC-3 prostate. As to conditions: 10 µM unless noted.
Assay [6] relates to SK-MEL-5 melanoma. The settings on record: 10 µM unless noted.
Assay [7] has as its system UACC-62 melanoma. The settings on record: 10 µM unless noted.
Assay [8] has as its system LOX IMVI melanoma. As to conditions: 10 µM unless noted.
Assay [9] concerns SK-MEL-28 melanoma. The settings on record: 10 µM.
In assay [10] the test system is SK-MEL-2 melanoma. The settings on record: 10 µM unless noted.
Assay [11] deals with EKVX NSCLC. The settings on record: 10 µM unless noted.
Assay [12] concerns SN12C renal. As to conditions: 10 µM unless noted.
The subject of assay [13] is UO-31 renal. The settings on record: 10 µM unless noted.
Assay [14] relates to TK-10 renal. The settings on record: 10 µM unless noted.
For assay [15], the system named is ACHN renal. As to conditions: 10 µM unless noted.
Assay [16] concerns CAKI-1 renal. The settings on record: 10 µM unless noted.
The subject of assay [17] is A498 renal. The settings on record: 10 µM unless noted.
The test system of assay [18] is CCRF-CEM leukemia. As to conditions: 10 µM unless noted.
The subject of assay [19] is MOLT-4 leukemia. As to conditions: 10 µM unless noted.
Assay [20] concerns SR leukemia. As to conditions: 10 µM unless noted.

For the compound `NCCOc1ncccc1/C=C1\c2ccccc2-c2ccc([N+](=O)[O-])cc21`, the growth is -6.91% (active) in assay [1]; -81.1% (active) in assay [2]; -6.38% (active) in assay [3]; -75% (active) in assay [4]; 3.4% (active) in assay [5]; -97.5% (active) in assay [6]. The growth in assay [7] was -81.5% (active); in assay [8], -91.1% (active); in assay [9], -22% (active); in assay [10] it was -21.2% (active); in assay [11], -19% (active); in assay [12] it was -62% (active). For the same compound, the growth in assay [13] is -99.2% (active); in assay [14], -74.9% (active); in assay [15] it was -89.4% (active); in assay [16], -39.3% (active); in assay [17], -89% (active); in [18], 8.64% (active). In addition, the results for the growth in assay [19] and in [20] were -3.92% (active) and 1.14% (active), respectively.

As to `O=C(NCc1ccco1)C1CN(c2ccc(Cl)cc2)N(c2ccc(Cl)cc2)C1=O` (stereo not given), the growth in assay [1] was 16.4%; in assay [2] it was 16.8%; in [3], 54.4%; in assay [4] it was 33.9%; in assay [5] it was 27%; in assay [6], 41.8%. The growth in assay [7] is 24.4%; in [8] it was 45.9%; in assay [9], 66.2%; in assay [10] it was 49.2%; in assay [11], 65.5%; in [12], 62.9%. Moreover, the growth in assay [13] is 42.7%; in assay [14], 84.2%; in [15] it was 63.5%; in assay [16] it was 41.1%; in [17], 38.2%; in [18], 32.3%. Besides, the growth in assay [19] is 28.3%; in assay [20], 36.7%.

On to `COc1cccc2c1C=C1CCCCC3=Cc4c(OC)cccc4OC13O2`, for which the growth was 16.3% in assay [1]; -18.1% (active) in assay [2]; 51.3% in assay [3]; 30.9% in assay [4]; 33.7% in [5]; 50.3% in [6]. Moreover, the growth in [7] is 24.2%; in [8] it was 32.8%; in assay [9], 53.6%; in [10] it was 48.6%; in assay [11], 60.5%; in [12], 49.5%. Moreover, the growth was 44.5% in assay [13]; 74.7% in assay [14]; 38.7% in assay [15]; 47.8% in [16]; 35.9% in [17]; 27.9% in assay [18]. Further, the growth was 29.1% in [19] and 28.6% in [20].

In the case of `COC(=O)C1(C)CCC[C@]2(C)[C@H]3C[C@H]4C(C(C)C)=C[C@]3(CC[C@@H]12)[C@H]1[C@@H]4[C@@H](OCC#CCN2CCOCC2)CC[C@@H]1OCC#CCN1CCOCC1` (stereo not given in full), the growth was 77.6% in assay [1]; 93.1% in assay [2]; 79% in assay [3]; 70.9% in assay [4]; 53.9% in [5]; 80.2% in assay [6]. For the same compound, the growth in assay [7] is 61%; in [8], 89%; in assay [9], 90.5%; in assay [10], 89.3%; in [11], 67.2%; in [12], 81.1%. Further, the growth was 72.9% in assay [13]; 98% in assay [14]; 92.3% in assay [15]; 80% in assay [16]; 101% in assay [17]; 72% in [18]. Also, the results for the growth in assay [19] and in assay [20] were 70% and 88.3%, respectively.

Regarding `NCCOc1ccccc1/C=C1\c2ccccc2-c2ccc([N+](=O)[O-])cc21`, the growth was -59.7% (active) in [1]; -5.59% (active) in assay [2]; 10.6% in assay [3]; -74.1% (active) in assay [4]; 36.8% in assay [5]; 30.1% in assay [6]. The growth is 20.7% in assay [7]; -93.8% (active) in assay [8]; 48% in assay [9]; 78.3% in [10]; 54.9% in assay [11]; -17.9% (active) in assay [12]. Besides, the growth in assay [13] is -7% (active); in assay [14] it was -1.56% (active); in assay [15], -73.6% (active); in assay [16], 1.27% (active); in assay [17], 25.1%; in assay [18], 0.81% (active). The growth is -14.1% (active) in assay [19] and -23.7% (active) in assay [20].

`CC(=S)NC(=O)C(=O)/C=C1/NC(=O)C(=O)S1`: the growth was 110% in [1]; 95.5% in [2]; 106% in assay [3]; 111% in [4]; 99.6% in assay [5]; 104% in [6]. Besides, the growth is 99.9% in assay [7]; 99.7% in [8]; 106% in assay [9]; 103% in assay [10]; 100% in [11]; 99.1% in assay [12]. Further, the growth in assay [13] was 79.5%; in assay [14] it was 110%; in assay [15] it was 99.1%; in assay [16] it was 93.8%; in assay [17], 103%; in [18] it was 107%. The growth was 112% in assay [19] and 107% in assay [20].

`O=c1c2cc(F)ccc2sc2c(Nc3ccncc3)nc3ccccc3c12`: the growth was -58.1% (active) in [1]; 56.5% in assay [2]; 25.5% in assay [3]; -33% (active) in assay [4]; -10.7% (active) in [5]; 75% in assay [6]. In addition, the growth was 66.7% in assay [7]; -66.7% (active) in assay [8]; 87.7% in assay [9]; 99.5% in assay [10]; 35.8% in assay [11]; 90% in [12]. Further, the growth in assay [13] is -83.3% (active); in assay [14] it was 78.6%; in assay [15], 28.5%; in assay [16], 82.5%; in assay [17], 63.9%; in assay [18], -27.4% (active). Moreover, the figures for the growth in assay [19] and in assay [20] were -36.9% (active) and -4.43% (active), respectively.

Take `COc1ccc(/C=C/C(=O)c2ccc(Nc3nc(NCCO)nc(Nc4ccc(Cl)cc4)n3)cc2)cc1`: the growth in [1] is 40%; in assay [2], 61.2%; in assay [3] it was 85%; in assay [4], 53.4%; in assay [5] it was 50.6%; in assay [6], 66.9%. Also, the growth in assay [7] was 69.7%; in assay [8], 61.6%; in [9] it was 79.2%; in assay [10], 98.1%; in assay [11], 66.6%; in [12], 86.6%. In addition, the growth in [13] is 70.8%; in [14], 96.2%; in assay [15], 67.7%; in assay [16], 81.4%; in assay [17], 69.2%; in assay [18] it was 48.8%. Besides, the growth in assay [19] was 46.3%; in assay [20] it was 38.4%.
